Assay outcomes: PubChem, several laboratories
Sampled rows, rich in hits. Any-hit rate of the full collection: about 1.5%.
PKA inh = blocks human protein kinase A activity; P17612; PKA Kemptide phosphorylation, Kinase-Glo ATP luminescence; inhibition, % at 6 µM; 0.1% of 65,000 active; AID 524;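 active means inhibition above the screen-wide mean inhibition plus 3 SD, cut at about 21% in these data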
FAK inh = FAK (human) kinase inhibition | Q05397 | biochemical FAK kinase activity assay | inhibition, %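 (tested at 7 µM)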 | 0.84% of 97,000 active | AID 727; in the data active means inhibition above about 19%
PLK1 PBD inh = blocks phosphopeptide binding to human Plk1 polo box domain; Plk1 PBD phosphopeptide binding, fluorescence polarization; inhibition, %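 (tested at about 20 µM)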; 0.13% of 97,000 active; in the data active means inhibition above about 34%, passing the limit was not always enough
Target sequence (P53350 whole entry, looked up, the tested form may be a part): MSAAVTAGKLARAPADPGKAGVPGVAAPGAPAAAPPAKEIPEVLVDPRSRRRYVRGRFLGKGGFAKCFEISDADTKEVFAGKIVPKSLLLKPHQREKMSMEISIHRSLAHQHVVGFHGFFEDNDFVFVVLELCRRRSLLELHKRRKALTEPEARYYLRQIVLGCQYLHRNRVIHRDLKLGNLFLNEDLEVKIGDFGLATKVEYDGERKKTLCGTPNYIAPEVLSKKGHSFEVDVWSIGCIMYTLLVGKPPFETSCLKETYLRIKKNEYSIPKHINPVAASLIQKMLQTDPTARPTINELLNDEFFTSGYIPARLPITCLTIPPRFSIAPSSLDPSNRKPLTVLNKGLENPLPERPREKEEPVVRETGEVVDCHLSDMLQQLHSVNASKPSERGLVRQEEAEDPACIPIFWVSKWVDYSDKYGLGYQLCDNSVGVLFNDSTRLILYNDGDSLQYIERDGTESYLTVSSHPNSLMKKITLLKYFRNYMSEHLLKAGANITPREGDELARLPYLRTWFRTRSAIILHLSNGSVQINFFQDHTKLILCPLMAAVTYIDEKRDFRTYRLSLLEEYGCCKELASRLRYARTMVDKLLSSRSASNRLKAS
ROCK2 blocker = ROCK2 (human) kinase inhibition; O75116; purified ROCK2, Kinase-Glo ATP depletion luminescence; inhibition, % at 6 µM; 0.35% of 60,000 active; AID 604;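 active means inhibition above the screen-wide mean inhibition plus 3 SD, cut at about 18% in these data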
JNK3 blocker = inhibitors of human JNK3 kinase; P53779; 0.61% of 60,000 active; AID 746; inhibition, % at 8 µM; purified JNK3 kinase activity, HTS; in the data active means inhibition above about 17%
PLK1 kinase inh = blocks human PLK1 kinase activity | inhibition, % at 10 µM | 0.53% of 97,000 active | P53350 | recombinant PLK1 kinase, TR-FRET peptide phosphorylation;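 active means inhibition of 50% or more in the single-concentration screen; inactive means inhibition below 50%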
Numbers stand for hits; . = inactive; / = no result given.

SMILES | PKA inh | FAK inh | PLK1 PBD inh | ROCK2 blocker | JNK3 blocker | PLK1 kinase inh
CCOc1cc2[nH]c(=O)n(CCCCC(=O)NC3CCCCC3)c(=O)c2cc1OCC | . | / | / | . | . | /
CCCCc1nc2n[nH]c(N)c2c2c1CCCC2 | . | . | . | . | . | 57.5
CCN1CCCC1CNC(=O)c1nn(-c2ccc(C)cc2)c(=O)c2c1c1ccccc1n2C (stereo not given) | . | / | / | . | . | /
CC(C)N1C(=O)CC(Nc2ccc(N3CCOCC3)cc2)C1=O (stereo not given) | / | . | . | / | / | .
Cc1ccc(-c2nn(-c3cc(Cl)ccc3[N+](=O)[O-])c(=O)c3ccccc23)cc1C | / | . | . | / | / | .
COc1ccc(-c2cc3nc4n(c(=O)c3s2)CCOC4)cc1 | . | / | / | . | . | /
On1c2c(c3c4nonc4ccc31)CCCC2 | / | . | . | / | / | 50.9
COC(=O)c1ccccc1NC(=O)COC(=O)CSCC(=O)N1CCOCC1 | . | . | . | . | 19.2 | .
NC(=O)c1c(-c2cccs2)csc1N | . | . | . | 20.9 | . | .
CN1CC2(Cc3c1ccc1ccccc31)C(=O)OC(C)(C)OC2=O | . | . | . | . | . | .
Cc1ccccc1C1CC(c2ccc(F)cc2)Nc2nc(N)nn21 (stereo not given) | / | . | . | / | / | 69.6
Cc1ccc2c(c1)CC1(CN2C)C(=O)OC2(CCCCC2)OC1=O | . | . | . | . | 30.6 | .
Cc1sc2nc(NCCO)[nH]c(=O)c2c1C | . | . | . | . | . | 63.6
CCOc1ccccc1C1CC(=O)NC2=C1C(=O)CCC2 (stereo not given) | . | . | . | . | . | .
O=C(C1CC1)N1CCc2cc(S(=O)(=O)N3CCOCC3)ccc21 | . | . | . | . | . | 68.6
O=C(Oc1cccc2ccccc12)c1ccncc1 | / | . | . | / | / | .
CC(=O)Nc1ccc(S(=O)(=O)N2CCC(n3cnc4cc(F)ccc43)CC2)cc1 | . | . | . | . | 23.4 | .
CCN1CCCC1Cn1cnc2c([nH]c3cccc(Cl)c32)c1=O (stereo not given) | . | . | . | . | . | .
Cc1ccc(NC(=O)NC2CCN(S(=O)(=O)c3ccc(F)cc3)CC2)cc1 | / | . | . | / | / | .
CCN(CC)CCNC(=O)Cn1c(C)cc2ccccc2c1=O | / | . | . | / | / | .
CCCCC(=O)Nc1nnc(C)s1 | . | . | . | . | . | .
N/C(=N\OC(=O)CCCCCN1C(=O)c2ccccc2C1=O)c1ccccc1 | / | . | . | / | / | .
COc1ccc(C2C(C#N)=C(N)SC(N)=C2C#N)cc1OC | . | . | . | . | 22.2 | .
COc1cccc(C(=O)c2sc(NC(C)C)nc2N)c1 | . | / | / | . | 17.2 | /
CCC(=O)Nc1ccc(C(=O)Cn2nc(C(=O)O)c3ccccc3c2=O)cc1 | . | / | / | 32.6 | . | /
SMILES | PKA inh | FAK inh | PLK1 PBD inh | ROCK2 blocker | JNK3 blocker | PLK1 kinase inh
Cc1cc(NC(=O)CSc2nc3ccc(Cl)cc3[nH]2)no1 | / | . | . | / | / | 50.3
O=C(Cn1nc(Cc2cccnc2)c2ccccc2c1=O)N1CCN(C(=O)c2ccco2)CC1 | . | . | . | . | . | 61.5
O=C(NC1CCCCC1)c1cccnc1C(=O)O | . | . | . | . | . | .
Cc1ccc(-c2cnn(-c3cccc([N+](=O)[O-])c3)c2N)cc1 | / | . | . | / | / | .
NC(=O)c1c(NC(=O)C2CCCO2)sc2c1CCC2 (stereo not given) | . | . | . | . | 31.1 | .
O=C(CSc1ncn[nH]1)Nc1nnc(-c2ccccc2)s1 | . | . | . | . | . | 62.6
Cc1nc2sccc2c(=O)n1-c1cccc(Cl)c1 | / | . | . | / | / | .
CCC1CCCCN1c1nc(-c2cccc(OC)c2O)nc2ccccc12 (stereo not given) | . | . | . | . | . | .
COc1ccc(C2/C(=C(/O)c3ccccc3)C(=O)C(=O)N2CCO)cc1 (stereo not given) | . | . | . | . | . | .
S=c1[nH]nc(-c2cccc(Br)c2)o1 | . | . | . | . | 19.4 | .
c1ccc(-c2nc3cc(Cc4ccc5oc(-c6ccccn6)nc5c4)ccc3o2)nc1 | . | / | / | . | . | /
O=C(c1cc2ccccc2cc1OCC(O)CN1CCCCC1)N1CCCCC1 (stereo not given) | . | . | . | . | . | 66.0
COc1cc(CN/C(C)=C(\C#N)C(N)=O)cc(OC)c1OC | . | / | / | . | 63.0 | /
CC1=C(C)/C(=N/OC(=O)c2cccc([N+](=O)[O-])c2)C=CC1=O | / | . | . | / | / | .
O=C1CCSc2ccc(Cl)cc2N1Cc1ccc(Cl)cc1 | / | . | . | / | / | .
Cc1noc(/C=C/N(C)C)c1S(=O)(=O)N1CCN(c2ccccc2)CC1 | . | . | . | . | . | 68.6
CC(C)N(Cc1nc(-c2ccccc2)no1)C(=O)c1ccc(Cl)cc1 | . | . | . | . | . | .
COc1ccc(NC2CC(=O)N(C(C)C)C2=O)cc1 (stereo not given) | . | . | . | . | . | 53.5
O=C(c1ccco1)N1CCN(S(=O)(=O)c2ccc3c(c2)CCN3C(=O)C2CC2)CC1 | . | . | . | . | . | .
Cc1ccc(-c2nc(C3CCCN(S(=O)(=O)c4ccc(C)cc4)C3)no2)cc1 (stereo not given) | . | . | . | . | . | 67.0
COc1ccc(OC)c(C(=O)c2coc3ccc(O)cc23)c1 | . | . | . | . | 18.4 | .
O=C(Nc1cccc(Cl)c1N1CCCC1)c1cccc(-c2cc3ccccc3oc2=O)c1 | / | . | . | / | / | .
COC(=O)c1ccccc1NC(=O)COC(=O)c1ccc(C)c(NC(=O)c2ccco2)c1 | . | . | . | . | . | .
CC(C)N(Cc1nc(-c2ccc(Cl)cc2)no1)C(=O)CCCN1C(=O)c2ccccc2C1=O | . | . | . | . | . | 53.8
Cn1c(C(=O)N2CCN(Cc3ccc4c(c3)OCO4)CC2)cc2c(=O)n(C)c3ccccc3c21 | . | . | . | . | 23.8 | .
SMILES | PKA inh | FAK inh | PLK1 PBD inh | ROCK2 blocker | JNK3 blocker | PLK1 kinase inh
Cc1cc2ccccc2c(=O)n1CC(=O)Nc1ccc2c(c1)OCO2 | 22.5 | / | / | . | . | /
O=C1C(=O)N(CCO)C(c2ccccc2)/C1=C(\O)c1ccccc1 (stereo not given) | . | . | . | . | . | 54.6
Cc1c(CCO)c(=O)n(-c2ccccc2)n1S(=O)(=O)c1ccc(Cl)cc1 | / | . | . | / | / | .
CCCCC(=O)Nc1ccccc1C(=O)N1CCOCC1 | / | . | . | / | / | .
COC(=O)c1ccccc1NC(=O)COC(=O)c1ccco1 | . | . | . | . | 20.9 | .
CCOC(=O)C(C(=O)OCC)c1cc(Br)c2noc3c2c1C(=O)c1ccccc1-3 | . | . | . | / | / | .
O=C(c1cccc(F)c1)N1CCCC(C(=O)N2CCCC2)C1 (stereo not given) | . | . | . | . | 35.0 | .
COc1cccc2cc(-c3cn4ccc(C)cc4n3)c(=O)oc12 | / | 18.9 | . | / | / | .
CN1CCc2nc(SCC(=O)Nc3ccc(Cl)cc3)c(C#N)cc2C1 | . | . | . | . | . | 53.2
c1cc2c(cc1Nc1nc(-c3ccc4c(c3)OCO4)cs1)OCCO2 | . | . | . | 24.1 | . | .
Clc1ccc(CN2CCN(c3ncnc4scc(-c5cccs5)c34)CC2)cc1 | / | . | . | / | / | 62.2
O=c1[nH]cnc2cc(Cl)ccc12 | . | . | . | 18.5 | . | .
